The list is not random: actives were taken first. Their share in the collection is about 4.2%.
TIM10 inh = growth inhibitors of isogenic TIM10 control yeast, primary screen, counter-screen for tim10-1 yeast inhibitor project, luminescence, uHTS; inhibition, % at 10 µM; AID 463195, 2010; S. cerevisiae TIM10 strain growth, BacTiter-Glo luminescence, 24 h; 330,000 compounds, 1.4% hits;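 active = inhibition of 40% or more at the single tested concentration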;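 note: wild-type TIM10 isogenic control strain grown at permissive 25 °C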
NALP1 yeast inh = NALP1 inflammasome inhibitors in reconstituted yeast, colorimetric, S. cerevisiae, triplicate retest. inhibition, % at 10 µM. AID 2071, 2009. S. cerevisiae NALP1/ASC/caspase-1 growth, X-gal OD620, 72 h. 280,000 compounds, 0.61% hits; in the data active = inhibition mostly above about 24%, no sharp cut-off; inactive = mostly below about 32%
NALP3 yeast inh = NALP3 inflammasome inhibitors in reconstituted yeast, primary screen, luminescence, uHTS; inhibition, % at 10 µM; AID 2825, 2010; 330,000 compounds, 0.39% hits; Yeast reconstituted NLRP3/ASC/caspase-1, beta-gal luminescence, 24 h;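 active = inhibition of 50% or more; inactive = inhibition below 50%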;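 note: plate controls were induced DMSO wells for no effect and uninduced yeast grown without galactose for full effect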
tim10-1 inh = growth inhibitors of tim10-1 mutant yeast, primary screen, luminescence, uHTS. inhibition, % at 20 µM. 330,000 compounds, 2.2% hits. S. cerevisiae tim10-1 ts strain growth, BacTiter-Glo, 24 h;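 active = inhibition of at least 40%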;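 note: mutant grown at 25 °C; 0% = DMSO wells with yeast and 100% = wells holding no yeast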
V-ATPase pH = regulators of yeast V-ATPase proton pumping, primary screen, pHLuorin cytosolic pH fluorescence. response, % at 10 µM. AID 504577, 2011. S. cerevisiae. 350,000 compounds, 0.37% hits; in the data active = response mostly above about 7.3%, no sharp cut-off; inactive = mostly below about 5.4%; note: actives read high
tim23-1 inh = growth inhibitors of tim23-1 mutant yeast, primary screen, luminescence, uHTS; 330,000 compounds, 1.3% hits; S. cerevisiae tim23-1 growth, BacTiter-Glo luminescence, 24 h; AID 463212, 2010; inhibition, % at 20 µM;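 active = growth inhibition of the mutant yeast at or above 50%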;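 note: temperature-sensitive mutant grown at 25 °C; plate controls were DMSO-treated mutant yeast for no effect and medium wells lacking yeast for full effect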
NALP3 confirm = NALP3 inhibitors retested in yeast, confirmation, luminescence, single concentration. shares compounds with NALP3 yeast inh. yeast expressing human NALP3. AID 435006, 2010. 1,300 compounds, 81% hits. inhibition, % at 10 µM; in the data active = inhibition above about 48%
Casp1-ASC yeast = CASP1-PYCARD signaling inhibition in yeast, confirmatory test, counterassay for NLRP3 inhibitor program, one-dose; shares compounds with NALP3 yeast inh; yeast expressing Caspase-1-ASC, luminescence counter screen; inhibition, % at 10 µM; 1,000 compounds, 66% hits
NALP3 yeast rt = NALP3 inhibitors in yeast, repeat test, confirmation, luminescence, single concentration, retest; inhibition, % at 10 µM; AID 488794, 2010; 1,000 compounds, 53% hits; yeast expressing human NALP3, luminescence read-out; shares compounds with NALP3 yeast inh
tim10-1 conf = growth inhibitors of tim10-1 mutant yeast, confirmation, single concentration, luminescence, S. cerevisiae. shares compounds with tim10-1 inh. S. cerevisiae tim10-1 ts strain growth, BacTiter-Glo, 24 h. inhibition, % at 20 µM. 7,400 compounds, 56% hits. AID 463213, 2010;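 active = inhibition of yeast growth at or above a set limit in either of two repeat tests at 20 µM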;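 note: tim10-1 mutant grown at permissive 25 °C to find synthetic lethal compounds; 0% = DMSO yeast wells and 100% = medium wells without yeast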
TIM10 conf = growth inhibitors of wild-type TIM10 yeast, confirmation, counter-screen for tim10-1 synthetic lethality project, single concentration, luminescence, S. cerevisiae; AID 463215, 2010; shares compounds with TIM10 inh; S. cerevisiae tim10 strain growth, BacTiter-Glo luminescence, 24 h; 4,600 compounds, 63% hits; inhibition, % at 10 µM;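 active = inhibition of yeast growth at or above a set limit in either of two replicates at 10 µM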;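 note: this counterscreen used the strain with wild-type TIM10; 0% = yeast with DMSO and 100% = medium wells lacking yeast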
tim23-1 conf = tim23-1 mutant yeast growth inhibitors, confirmation, luminescence, single concentration | shares compounds with tim23-1 inh | S. cerevisiae tim23-1 growth, BacTiter-Glo luminescence, 24 h | inhibition, % at 20 µM | 4,400 compounds, 83% hits | AID 463218, 2010;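 active = inhibition above about 39% in either of two replicate wells at 20 µM, limit read from the data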;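 note: temperature-sensitive tim23-1 mutant grown at 25 °C; 0% = DMSO wells with yeast and 100% = medium wells without yeast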
* marks the source's active call; other numbers are inactive results. Cut-off read from the data, not from the text of the source, unless noted: active = inhibition above about 50%; inactive = the rest.

How did O=C(NCCC1=CCCCC1)c1c(O)nc2sccn2c1=O do in these assays?
TIM10 inh: 35.5; NALP3 yeast inh: 66.7*; tim10-1 inh: 42.3*; V-ATPase pH: -1.6; tim23-1 inh: 74.9*; NALP3 confirm: 78.7*; Casp1-ASC yeast: 47.6; NALP3 yeast rt: 55.8*; tim10-1 conf: 1.1; tim23-1 conf: 61.6*

Results for CCCc1nnc(SCC(=O)N2CCCCC2C)n1CCCOC (stereo unspecified) ?
TIM10 inh: -2.2; NALP1 yeast inh: 3.1; NALP3 yeast inh: 15.9; tim10-1 inh: 9.1; V-ATPase pH: 0.4; tim23-1 inh: 4.0

What do the screens show for `Cc1nn(-c2ccc(Cl)c(Cl)c2)c(C)c1C(=O)O`?
TIM10 inh: 8.6; NALP1 yeast inh: 4.2; NALP3 yeast inh: 6.8; tim10-1 inh: 6.8; V-ATPase pH: -1.8; tim23-1 inh: 11.7

Results for C=CCOc1ccccc1C(=O)/C=C1/C(=O)Nc2ccccc21 ?
TIM10 inh: 79.6*; NALP1 yeast inh: -22.8; NALP3 yeast inh: 59.4*; tim10-1 inh: 49.8*; V-ATPase pH: -6.1; tim23-1 inh: 88.6*; NALP3 confirm: 75.3*; Casp1-ASC yeast: 53.2*; NALP3 yeast rt: 59.1*; tim10-1 conf: active; TIM10 conf: 63.8*; tim23-1 conf: 16.1

How did C[C@@]12C(=O)Nc3ccc(Cl)cc3C(=O)N1[C@H]1c3ccccc3OC[C@@H]1[C@@H]2c1ccccc1 do in these assays?
TIM10 inh: -0.2; NALP3 yeast inh: 78.8*; tim10-1 inh: 23.0; V-ATPase pH: -1.1; tim23-1 inh: 61.3*; NALP3 confirm: 90.8*; Casp1-ASC yeast: 70.5*; NALP3 yeast rt: 66.5*; tim23-1 conf: 57.2*

How did O=C(NCCC1=CCCCC1)c1c(O)nc2ccccn2c1=O do in these assays?
TIM10 inh: 30.5; NALP1 yeast inh: 17.6; NALP3 yeast inh: 63.4*; tim10-1 inh: 51.3*; V-ATPase pH: -2.3; tim23-1 inh: 55.9*; NALP3 confirm: 76.3*; Casp1-ASC yeast: 51.6*; NALP3 yeast rt: 55.1*; tim10-1 conf: -6.4; tim23-1 conf: 56.4*

What do the screens show for `O=C(/C=C/c1ccccc1Cl)Nc1ccccc1`?
TIM10 inh: 32.5; NALP1 yeast inh: -9.1; NALP3 yeast inh: 65.0*; tim10-1 inh: 7.9; V-ATPase pH: 0.2; tim23-1 inh: 65.1*; NALP3 confirm: 75.5*; Casp1-ASC yeast: 79.1*; NALP3 yeast rt: 74.3*; tim23-1 conf: 57.8*

What do the screens show for `Cc1cc(/C=C(\C#N)C(=O)NCc2ccccc2)cc(C)c1O`?
TIM10 inh: -13.1; NALP1 yeast inh: 6.0; NALP3 yeast inh: 11.7; tim10-1 inh: -5.7; V-ATPase pH: -6.6; tim23-1 inh: 7.1

Results for Cc1ccc(-c2csc(NC(=O)/C=C/c3ccco3)c2C(=O)O)cc1 ?
TIM10 inh: 81.4*; NALP1 yeast inh: 8.7; NALP3 yeast inh: 82.8*; tim10-1 inh: 75.7*; V-ATPase pH: -0.9; tim23-1 inh: 78.5*; NALP3 confirm: 90.2*; Casp1-ASC yeast: 89.8*; NALP3 yeast rt: 83.7*; tim10-1 conf: 74.4*; TIM10 conf: 79.4*; tim23-1 conf: 88.8*

How did CCOc1ccc(C2=NNC(c3cccs3)=Nc3ccc(OC)cc32)cc1OCC do in these assays?
TIM10 inh: 33.2; NALP1 yeast inh: 20.7; NALP3 yeast inh: 2.7; tim10-1 inh: 12.3; V-ATPase pH: -0.6; tim23-1 inh: 0.4

What do the screens show for `Cc1cc(C(=O)N/N=C2\CCCC(=O)C2)c(C)n1-c1ccccc1`?
TIM10 inh: 4.6; NALP1 yeast inh: 33.1; NALP3 yeast inh: 6.4; tim10-1 inh: -1.2; V-ATPase pH: 1.8; tim23-1 inh: 10.5

How did O=C(NCc1cccs1)c1cccnc1Cl do in these assays?
TIM10 inh: 3.6; NALP1 yeast inh: 14.4; NALP3 yeast inh: 8.8; tim10-1 inh: 11.1; V-ATPase pH: -0.3; tim23-1 inh: 7.4

How did O=C(N/N=C/c1ccco1)c1cc2ccccc2o1 do in these assays?
TIM10 inh: 41.1*; NALP1 yeast inh: 21.6; NALP3 yeast inh: 64.1*; tim10-1 inh: 22.8; V-ATPase pH: -5.3; tim23-1 inh: 65.9*; NALP3 confirm: 73.8*; Casp1-ASC yeast: 63.8*; NALP3 yeast rt: 63.0*; TIM10 conf: 12.1; tim23-1 conf: 63.8*

Results for COc1ccc(C(=O)/C=C2/C(=O)Nc3ccccc32)c(OC)c1 ?
TIM10 inh: 68.1*; NALP1 yeast inh: -49.5; NALP3 yeast inh: 68.6*; tim10-1 inh: 49.9*; V-ATPase pH: 4.4; tim23-1 inh: 70.2*; NALP3 confirm: 81.5*; Casp1-ASC yeast: 76.0*; NALP3 yeast rt: 79.8*; tim10-1 conf: 58.8*; TIM10 conf: 66.6*; tim23-1 conf: -23.2

Results for CN1CCSc2ccc(C(=O)Nc3cccc(F)c3)cc21 ?
TIM10 inh: 47.1*; NALP1 yeast inh: 12.0; NALP3 yeast inh: 66.7*; tim10-1 inh: -14.7; V-ATPase pH: -1.9; tim23-1 inh: 67.9*; NALP3 confirm: 82.5*; TIM10 conf: 50.9*; tim23-1 conf: 70.8*

How did O=C(NCCc1ccccc1)C(=O)NCC1(c2ccccc2)CCCC1 do in these assays?
TIM10 inh: 0.6; NALP1 yeast inh: -0.8; NALP3 yeast inh: 10.9; tim10-1 inh: 9.6; V-ATPase pH: -0.1; tim23-1 inh: 9.3

What do the screens show for `Cc1ccc(Cl)c(OCC(O)CN(CCO)CCO)c1` (stereo unspecified)?
TIM10 inh: -4.2; NALP1 yeast inh: -7.4; NALP3 yeast inh: -8.2; tim10-1 inh: 3.7; V-ATPase pH: 3.4; tim23-1 inh: 4.4

Results for O=C(Nc1ccc(F)cc1)C1COc2ccccc2O1 (stereo unspecified) ?
TIM10 inh: 16.1; NALP1 yeast inh: 18.2; NALP3 yeast inh: 3.9; tim10-1 inh: -1.7; V-ATPase pH: 5.8; tim23-1 inh: 10.0

Compound activity: PubChem, several laboratories
